Measured values reported in PubChem BioAssay AID1252 (The Scripps Research Institute Molecular Screening Center, 2008).
The other results are listed elsewhere or left out. Calls of active or inactive are those of the source.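 Rule for the calls: active = over 50% activation at some tested dose; inactive = under 50% activation at every tested dose.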

assay: Hsp70 transcriptional activators, dose response, cell-based, HeLa, Hsp70 promoter luciferase, luminescence, triplicate (AID 1252); details: HeLa hsp70.1pr-luc reporter; series mostly up to 99 µM; activation: at the top concentration

activation, inactive:
O=C(/C=C/Sc1ncn[nH]1)c1ccc(Cl)cc1 3.8%
COCCn1c(C)cc(C(=O)CSc2nc3ccccc3c(=O)n2C(C)COC)c1C (centres undefined) -0.3%
COc1ccc(CS(=O)/C(Cl)=C(/Cl)C(=O)Nc2ccc(OC)nc2)cc1 (centres undefined) -0.5%
COc1ccc(NC(=O)/C(Cl)=C(/Cl)S(=O)Cc2ccc(C)cc2)cn1 (centres undefined) 1.6%
